Values joined by “and” are separate entries in the source; they are usually repeats but may differ in a detail not shown here. Equal entries are not always repeated. Active and inactive are the calls of the source.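 How the source made its calls: active means compounds whose dose series gives a full or clear partial fitted curve of increased nuclear translocation; inconclusive means weak partial curve or effect only at the top dose; inactive means no dose-dependent translocation response.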

These results are taken from PubChem BioAssay (NCATS).
Potency means the concentration at half of the fitted maximal effect.

For this test, the target named is Glucocorticoid receptor (Homo sapiens) (UniProt P04150). In words: GR-GFP Redistribution (AID 450). To be noted: U2OS GR-GFP nuclear translocation, laser cytometry, 2 h. The text has this: NIH Molecular Libraries Screening Centers Network [MLSCN]
Chain of Glucocorticoid receptor (Homo sapiens) (P04150 whole entry, looked up): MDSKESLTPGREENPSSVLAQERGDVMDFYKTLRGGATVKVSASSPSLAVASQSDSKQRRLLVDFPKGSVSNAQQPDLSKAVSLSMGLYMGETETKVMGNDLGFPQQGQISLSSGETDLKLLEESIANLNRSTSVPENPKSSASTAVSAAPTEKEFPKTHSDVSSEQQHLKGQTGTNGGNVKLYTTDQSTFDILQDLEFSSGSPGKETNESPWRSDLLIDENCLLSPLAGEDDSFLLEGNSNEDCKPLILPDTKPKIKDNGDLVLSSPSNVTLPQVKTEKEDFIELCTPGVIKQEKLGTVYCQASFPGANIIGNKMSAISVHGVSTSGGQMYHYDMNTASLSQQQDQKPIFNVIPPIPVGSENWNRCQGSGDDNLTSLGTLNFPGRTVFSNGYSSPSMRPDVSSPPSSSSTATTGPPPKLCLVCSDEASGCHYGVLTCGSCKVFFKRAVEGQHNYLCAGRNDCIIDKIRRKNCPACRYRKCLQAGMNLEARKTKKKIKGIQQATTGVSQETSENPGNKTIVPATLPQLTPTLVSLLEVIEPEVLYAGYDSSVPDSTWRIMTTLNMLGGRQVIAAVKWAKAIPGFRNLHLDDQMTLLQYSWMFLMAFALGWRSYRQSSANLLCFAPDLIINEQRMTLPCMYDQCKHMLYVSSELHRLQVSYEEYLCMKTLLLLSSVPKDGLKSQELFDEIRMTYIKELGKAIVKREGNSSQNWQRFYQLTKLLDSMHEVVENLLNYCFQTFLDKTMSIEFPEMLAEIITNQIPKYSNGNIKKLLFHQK
NIH Chemical Genomics Center [NCGC]
The glucocorticoid receptor (GR) Redistribution assay (BioImage) enables the visualization of GR cytoplasmic to nuclear translocation by the use of a GR-GFP fusion. GR is normally cytosolic, however ligands such as dexamethasone, cause nuclear translocation where the protein binds to response elements and interacts with various co-factors to modulate transcription. Because both functional agonists and antagonists can induce nuclear translocation, this assay can detect ligands regardless of their effects on gene expression. GR-GFP expressing U20S cells were used here. Dexamethasone was the positive control for translocation and data normalization. Detection of nuclear translocation was performed in 1536-well plates using the Acumen laser scanning plate cytometer (TTP LabTech). Validation of this assay and a detailed protocol have been described.
NCGC Assay Protocol Summary:
GR-GFP U2OS cells were maintained in DMEM with Glutamax and high glucose, 1% v/v penicillin-streptomycin, and 0.5 mg/mL Geneticin. For cell culture, 10% […] fetal bovine serum (FBS) was used (Invitrogen #26140-079). For cell plating 10% dextran, charcoal-stripped FBS (Hyclone SH30068.03) was used. U2OS cells were trypsin treated, suspended in medium, and passed through a 40 um basket filter. The cells were seeded at 600 cells/5 uL/well into clear-bottom black sided 1536-well plates and incubated for approximately 20 hrs, 37degC, 5%, CO2 in a tissue culture incubator. Twenty-three nL of compound was delivered by pin tool and the plates were incubated as above for 2 hrs. The compounds were tested as a 7-point titration ranging from 46 uM to 0.6 nM. The cells were fixed using the Kalypsys Washer/Dispenser station. The fixing protocol involved aspiration of the cell media, addition of 6 uL/well of PBS, aspiration of PBS, addition of 5uL/well of 100% methanol, aspiration of methanol, and addition of 3 uL/well PBS with 1.5 uM propidium iodide (PI). The plates were read by the Acumen Explorer using a 1 x 8 um scan of the whole well area. PI fluorescence triggered the collection of PI and GFP signals. A nuclei population was defined by a 10 to 100 um width and depth filter that eliminated small and large fluorescent particles. Two subpopulations of nuclei were then defined by peak intensity of GFP fluorescence to obtain translocated and untranslocated objects. The number of translocated objects was used for data normalization.
Keywords: NIH Roadmap, MLSCN, MLI, MLSMR, sOGT, qHTS, NCGC
With `CCS(=O)(=O)Nc1cccc(C(=C2CCCCC2)c2cnc[nH]2)c1`, the Potency is > 46 µM (inactive). To `O=S(=O)(O)c1cc(O)ccc1O` belongs > 20.6 µM (inactive). To `NNC(=O)c1ccc(O)cc1` belongs > 46 µM (inactive); to `N#CC(C#N)=Cc1cc(O)c(O)c(O)c1`, > 46 µM (inactive). In the case of `OCc1cnc[nH]1`, the Potency is > 46 µM (inactive). To `C[N+](C)(C)CC#CCOC(=O)Nc1cccc(Cl)c1` belongs > 46 µM (inactive); to `C[C@@H]1O[C@H](C[N+](C)(C)C)CS1`, > 46 µM (inactive); to `COc1ccc2[nH]c3c(c2c1)CCNC3`, > 46 µM (inactive). Consider `Cc1c2ccncc2c(C)c2c1[nH]c1ccccc12`, for which the Potency is > 46 µM (inactive) and > 20.6 µM (inactive). Take `CCC1(C)CC(=O)NC(=O)C1`: the Potency is > 20.6 µM (inactive). Take `C[C@H](N)CN1CCc2ccc(Br)cc21`: the Potency was > 46 µM (inactive). With `CN1CCC(c2c[nH]c3ccc(O)cc23)CC1`, the Potency was > 46 µM (inactive).

For the compound `Cc1cc(C)cc(C(=O)OC2C[C@H]3CC[C@@H](C2)N3C)c1` (stereo not given in full), the Potency was > 46 µM (inactive).

Consider `Cc1sc2ccccc2c1CC1=NCCN1`, for which the Potency is > 46 µM (inactive). To `C[N+](C)(C)CCOC(=O)CBr` belongs > 46 µM (inactive). Regarding `CN1[C@@H]2CC[C@H]1CC(OC1c3ccccc3CCc3ccccc31)C2` (stereo not given in full), the Potency is > 20.6 µM (inactive). Under `CC(C)(C)c1cc(C=C(C#N)C#N)cc(C(C)(C)C)c1O` stands > 46 µM (inactive); under `Cc1[nH]c2ccc(O)cc2c1CCN`, > 46 µM (inactive); under `CN1CCc2cc(O)cc3c2[C@H]1Cc1ccc(O)c(O)c1-3`, > 46 µM (inactive). Take `CCCN(CCC)[C@@H]1CCc2cccc(O)c2C1`: the Potency is > 46 µM (inactive). As to `CCCn1c(=O)c2[nH]c(C3CCCC3)nc2n(CCCOC(=O)c2ccc(S(=O)(=O)F)cc2)c1=O`, the Potency was > 46 µM (inactive). As to `c1ccc2c(N3CCNCC3)cccc2c1`, the Potency is > 46 µM (inactive). To `NCCc1c[nH]c2ccc(C(N)=O)cc12` belongs > 46 µM (inactive). Regarding `CCCCCCC(C)(C)c1ccc([C@@H]2C[C@H](O)CC[C@H]2CCCO)c(O)c1`, the Potency was > 46 µM (inactive). Under `CP(=O)(O)C1=CCNCC1` stands > 46 µM (inactive). To `CC(=O)NBr` belongs > 46 µM (inactive); to `CCCN(CCC)CCc1c[nH]c2ccc(C(N)=O)cc12`, > 46 µM (inactive); to `COc1ccc2[nH]cc(CCN)c2c1`, > 46 µM (inactive). Under `NCCc1ccc(S(=O)(=O)F)cc1` stands > 46 µM (inactive). `C[C@@H]1[C@@H]2Cc3ccc(O)cc3[C@@]1(C)CCN2CC1CC1`: the Potency is > 46 µM (inactive). As to `NC(=O)COc1c(F)cc(SCCNS(=O)(=O)c2ccccc2)cc1F`, the Potency is > 46 µM (inactive). `NC(N)=NOCC[C@H](N)C(=O)O`: the Potency was > 46 µM (inactive) and > 20.6 µM (inactive). As to `C[N+]1(C)[C@@H]2CC[C@H]1CC(OC(=O)c1c[nH]c3ccccc13)C2` (stereo not given in full), the Potency was > 46 µM (inactive).

On to `CN1CCc2cccc(Cl)c2CC1`, for which the Potency was > 46 µM (inactive). To `C[N+](C)(C)CC#CCN1CCCC1=O` belongs > 46 µM (inactive). To `O=[N+]([O-])c1cc(O)c(O)c([N+](=O)[O-])c1` belongs > 46 µM (inactive); to `CC(C)NP(=O)(NC(C)C)OP(=O)(NC(C)C)NC(C)C`, > 46 µM (inactive). Consider `N[C@@H](Cn1oc(=O)[nH]c1=O)C(=O)O`, for which the Potency is > 46 µM (inactive). `NCCCP(=O)(O)O`: the Potency is > 46 µM (inactive). Under `CN(N=O)c1ccc(O)c(O)c1` stands > 46 µM (inactive).
